# NALP3 yeast inh: NALP3 inflammasome inhibitors in reconstituted yeast, primary screen, luminescence, uHTS; 0.39% of 330,000 active; Yeast reconstituted NLRP3/ASC/caspase-1, beta-gal luminescence, 24 h; inhibition, % at 10 µM;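 active means inhibition of 50% or more; inactive means inhibition below 50%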
# EBNA-1 inh: EBNA-1 DNA-binding inhibitors, primary screen, biochemical, fluorescence polarization. AID 1950, 2009. inhibition, % at 14.8 µM. 0.34% of 300,000 active; in the data active means inhibition above about 28%
# NALP1 inh: NALP1 inflammasome inhibitors in reconstituted yeast, colorimetric, S. cerevisiae, triplicate retest | S. cerevisiae NALP1/ASC/caspase-1 growth, X-gal OD620, 72 h | 0.61% of 280,000 active | AID 2071, 2009 | inhibition, % at 10 µM; in the data active means inhibition mostly above about 24%, no sharp cut-off; inactive means mostly below about 32%
# PolyA inhibitor: polyadenylation inhibitors in yeast reporter cells, primary screen, luminescence, S. cerevisiae; S. cerevisiae SKY197-pL101 polyadenylation reporter, beta-gal luminescence; efflux-impaired pdr1/pdr3 knockout yeast; score 100 = 6 SD above DMSO; activity score, % at 12 µM; 0.02% of 300,000 active; AID 1875, 2009;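 active means lowest replicate activity score at least 50, where 100 means six control SD above control mean; inconclusive means lowest score under 50 but half or more replicates reach 50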;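 further: yeast exposed to compound for 9 h at 30 °C; higher score means more reporter readthrough which indicates perturbed polyadenylation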
# ZTA DNA inh: counter-screen for EBNA-1 inhibitors: inhibitors of Epstein-Barr virus ZTA | ZTA-DNA binding, fluorescence polarization | inhibition, % at 11 µM | 0.15% of 320,000 active | AID 2234; in the data active means inhibition above about 33%
# Target sequence (P03206 whole entry, looked up): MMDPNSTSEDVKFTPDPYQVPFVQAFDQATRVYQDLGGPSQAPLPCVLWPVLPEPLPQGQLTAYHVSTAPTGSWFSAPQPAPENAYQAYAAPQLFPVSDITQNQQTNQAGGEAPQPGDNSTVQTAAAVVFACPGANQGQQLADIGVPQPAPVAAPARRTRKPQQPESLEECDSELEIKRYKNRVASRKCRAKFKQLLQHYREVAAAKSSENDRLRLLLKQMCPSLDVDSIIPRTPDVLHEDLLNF
# dFosB activator: activators of delta FosB homodimer, primary screen, biochemical, fluorescence polarization, TAMRA-CDK5 oligo, single point; 0.99% of 340,000 active; activation, % at 25 µM; purified delta FosB; percent of positive-control signal above neutral wells; Protein FosB (Mus musculus), P13346; AID 493131, 2011;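 active means mean activation above about 17%, with every replicate also reaching it, limit read from the data, passing the limit was not always enough; inconclusive means only one of the two conditions met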
# Target sequence (P13346 whole entry, looked up): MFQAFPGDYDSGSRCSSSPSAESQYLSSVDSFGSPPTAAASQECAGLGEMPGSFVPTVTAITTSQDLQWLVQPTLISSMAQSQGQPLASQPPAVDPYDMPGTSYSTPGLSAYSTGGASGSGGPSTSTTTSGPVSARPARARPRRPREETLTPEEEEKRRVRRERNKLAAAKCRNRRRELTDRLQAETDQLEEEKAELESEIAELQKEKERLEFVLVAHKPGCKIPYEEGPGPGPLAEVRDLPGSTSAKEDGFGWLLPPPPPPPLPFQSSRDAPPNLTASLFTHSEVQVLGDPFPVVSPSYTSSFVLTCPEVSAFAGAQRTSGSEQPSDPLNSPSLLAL
# NALP3 yeast conf: NALP3 inhibitors retested in yeast, confirmation, luminescence, single concentration; inhibition, % at 10 µM; yeast expressing human NALP3; shares compounds with NALP3 yeast inh; 81% of 1,300 active; in the data active means inhibition above about 48%
# Casp1 ASC ctr: CASP1-PYCARD signaling inhibition in yeast, confirmatory test, counterassay for NLRP3 inhibitor program, one-dose; shares compounds with NALP3 yeast inh; yeast expressing Caspase-1-ASC, luminescence counter screen; inhibition, % at 10 µM; 66% of 1,000 active; AID 488784, 2010
# NALP3 retest: NALP3 inhibitors in yeast, repeat test, confirmation, luminescence, single concentration, retest | 53% of 1,000 active | yeast expressing human NALP3, luminescence read-out | inhibition, % at 10 µM | shares compounds with NALP3 yeast inh
# Numbers stand for hits; n = inactive; u = inconclusive; x = no result given; ! = a repeat was not active. Most compounds without a hit are left out; they make up all but 2.2% or so of the library. Unless noted, no stated cut-off is given here; in the data, active means inhibition above about 50%; inactive means the rest.
SMILES,NALP3 yeast inh,EBNA-1 inh,NALP1 inh,PolyA inhibitor,ZTA DNA inh,dFosB activator,NALP3 yeast conf,Casp1 ASC ctr,NALP3 retest
CC1(C)c2ccccc2-n2c1cc1oc(=O)cc(O)c1c2=O,76.1,n,x,n,n,n,80.0,66.8,72.2
CC1=C(C(=O)Nc2cccc(C(=O)NCc3ccccc3C)c2)SCCO1,n,n,n,n,n,n,x,x,x
Cc1noc(C)c1C(=O)NC1=NCCS1,n,n,n,n,n,n,x,x,x
O=C(Nc1nccs1)c1ccc(Cl)s1,51.0,n,n,n,n,n,69.6,60.5,n
CCSc1nc2sc3c(c2c(=O)n1-c1ccccc1)CCN(C)C3,50.5,n,n,n,n,n,65.8,n,n
CC(C)(C)[C@H]1C=C(C(=O)Nc2ccccc2)O[C@@H](OCc2ccc(CO)cc2)C1,53,n,n,n,n,n,59,61,53
O=C(N/N=C/c1cccnc1)c1ccc(Cl)c(Cl)c1,n,n,x,n,n,n,x,x,x
O=C1c2cccc3c(Nc4ccccc4Cl)c([N+](=O)[O-])cc(c23)C(=O)N1CCO,54.1,n,n,n,n,n,70.6,56.1,55.5
Cc1ccc(NC(=O)COc2cccc3c2OC(C)(C)C3)c(O)c1,n,x,x,x,n,n,x,x,x
CC1CCN(c2ncnc3c2cnn3-c2ccccc2)CC1,53,n,n,n,n,n,60,n,n
Cc1ccc(C)c(OCC(=O)Nc2cccc(S(=O)(=O)NC3=NCCCCC3)c2)c1,n,n,n,n,n,n,x,x,x
CCCCC(CC)CN=C(N)NC(N)=NCCCCCCN=C(N)NC(N)=NCC(CC)CCCC (configuration not stated),96.7,n,x,x,n,n,95.0,85.7,93.9
CC(C)CCNC(=S)Nc1ccc([N+](=O)[O-])cc1,63.4,n,91.6,n,n,n,n,x,x
CC(=O)CN1C(=O)NC2(CCCc3ccccc32)C1=O (configuration not stated),n,n,n,n,n,n,x,x,x
Cc1ccc(C(=O)/C=C/Nc2ccccn2)cc1,53,n,x,n,n,n,n,x,x
COCc1cc(N2CCOCC2)nc(SCc2ccc(Cl)cc2)n1,57.9,n,n,n,n,n,47.1,68.0,n
Cc1ccccc1NC(=O)c1ccc(Nc2c([N+](=O)[O-])cc([N+](=O)[O-])c3ccccc23)cc1,56,n,n,n,n,n,n,x,x
O=C(Nc1ccc(Nc2ccccc2)cc1)c1ccco1,75,n,n,n,n,n,70,79,75
O=C(Nc1ccc(Nc2ccccc2)cc1)c1ccc(F)cc1,62,n,n,n,n,n,78,59,53
O=C(Nc1ccc2oc(-c3ccccc3)nc2c1)c1ccco1,77,n,n,n,n,n,n,x,x
O=C(N/N=C/c1ccccc1)c1c(O)c2ccccc2[nH]c1=O,55.2,n,n,u,n,n,65.4,x,x
Cn1c(/C=N/Nc2nc3ccccc3[nH]2)nc2ccccc21,51.3,n,n,n,n,n,74.3,n,n
O=C(OCCCc1cc2ccccc2c(=O)o1)c1ccc2c(c1)OCO2,53.1,x,x,x,n,n,n,n,n
O=C(CSc1nnnn1-c1ccc(Cl)cc1)N1CCc2ccccc2C1,56.0,n,n,n,n,n,69.7,78.0,85.5
O=C(Nc1ccc(F)c(Cl)c1)c1ccccc1,61,n,x,x,n,n,82,70,63
SMILES,NALP3 yeast inh,EBNA-1 inh,NALP1 inh,PolyA inhibitor,ZTA DNA inh,dFosB activator,NALP3 yeast conf,Casp1 ASC ctr,NALP3 retest
Cc1cc(NC(=O)CSc2cn(CC(=O)N(C(C)C)C(C)C)c3ccccc23)no1,n,n,n,n,n,n,x,x,x
O=C(c1cc(-c2ccc(Cl)c(Cl)c2)on1)N1CCCC1,x,x,n,x,x,x,x,x,x
CC(C)(C)NC(=O)COC(=O)c1ccc(Cl)c(S(N)(=O)=O)c1,n,n,n,x,n,n,x,x,x
O=C(O)c1cc(=O)[nH]c2ccccc12,x,x,x,x,x,n,x,x,x
O=S1(=O)NC(CC2=CCCCC2)C2CCCCC2O1 (configuration not stated),n,n,n,n,n,n,x,x,x
O=C(Nc1cccc(Cl)c1)c1cc(N=Nc2ccc([N+](=O)[O-])cc2Cl)ccc1O,56.5,n,n,n,n,n,86.2,n,55.9
Cc1cc2ccccn2c1C(=O)c1ccccc1Br,57,n,n,n,n,n,55,50,n
COCCCn1c(=O)c2sccc2n2c(CCCC(=O)NCc3ccc(OC)cc3)nnc12,n,n,n,n,n,n,x,x,x
CCc1sc(C(=O)Nc2nccs2)cc1C,53.1,n,n,n,n,n,72.2,81.3,69.9
CCOC(=O)Cc1csc(NC(=O)c2cccc([N+](=O)[O-])c2)n1,59,n,n,n,n,n,76,69,51
CCCN(CCC)c1nc(-c2ccccn2)nc2ccccc12,50,x,n,n,x,n,76,x,x
C=C(CC[C@@H](O)C(C)(C)O)[C@H]1CC[C@]2(C)[C@@H]1CCC1[C@@]3(C)CC[C@H](O)C(C)(C)C3CC[C@]12C (some centres not stated),58.2,x,x,x,x,n,n,n,n
O=C(COC(=O)C1CC(=O)N(Cc2ccco2)C1)Nc1nc(-c2ccc(F)cc2)cs1 (configuration not stated),n,x,x,x,x,n,x,x,x
CCOC(=O)CN1CCC(c2cc(-c3ccc(Cl)cc3)n[nH]2)CC1,n,n,n,n,n,n,x,x,x
O=C(CN1C(=O)C2CCCN2c2ncc(Cl)cc21)NCc1ccc2c(c1)OCO2 (configuration not stated),x,x,n,x,x,n,x,x,x
Clc1cncc(Cl)c1N/N=C/c1ccncc1,64.9,n,n,n,n,n,n,x,x
N=c1n(Cc2ccc(Cl)cc2)c2ccccc2n1CC(O)COc1ccccc1 (configuration not stated),n,n,n,n,n,n,x,x,x
O=C(Nc1cccnc1)c1cc(-c2ccc(F)cc2)on1,n,n,n,n,n,n,x,x,x
COc1ccc(OC)c(C(C[N+](=O)[O-])c2c(C)cc3ccccn23)c1 (configuration not stated),64.0,n,n,n,n,n,n,66.7,n
COc1cccc2c1OCC(CN1CCN(Cc3ccccc3)C(CCO)C1)=C2 (configuration not stated),n,n,n,n,n,n,x,x,x
O=C(CN1CCCCCCC1)Nc1cc(Cl)cc(Cl)c1,51.0,n,n,n,n,n,n,x,x
COc1ccc(S(=O)(=O)NCc2ccccn2)cc1,n,n,n,n,n,n,x,x,x
COc1ccc(C2=NN(C(=O)c3ccco3)C(c3ccco3)C2)cc1OC (configuration not stated),n,n,n,n,n,n,x,x,x
